Holding throughout (experiment): NCI-60 one-dose screen, 48 h (100 = growth as untreated, 0 = no growth, -100 = all killed)
Common to all, as to conditions: 10 µM unless noted

Assay [1] relates to SR leukemia.
Assay [2] deals with RPMI-8226 leukemia.
The subject of assay [3] is OVCAR-8 ovarian.
Assay [4] concerns OVCAR-5 ovarian.
Assay [5] has as its system OVCAR-4 ovarian.
Assay [6] deals with SK-OV-3 ovarian.
The subject of assay [7] is IGROV1 ovarian.
Assay [8] relates to OVCAR-3 ovarian.
Assay [9] has as its system HS 578T breast.
Assay [10] has as its system NCI/ADR-RES ovarian.
Assay [11] has as its system T-47D breast.
The subject of assay [12] is BT-549 breast.
Assay [13] concerns MDA-MB-435 melanoma.
In assay [14] the test system is SW-620 colon.
The test system of assay [15] is MCF7 breast.
Assay [16] deals with HCT-116 colon.
In assay [17] the test system is HCC-2998 colon.
Assay [18] relates to KM12 colon.

This passage reports growth results from PubChem BioAssay (NCI).

Compounds without any hit were thinned out: in the full panel of roughly 83,000, 20% have a hit.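 Testing used 96-well plates and a 48-hour single-concentration exposure. Example: -40 means 40% of the starting cells died.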 Values without a mark were called inactive. Activity calls are given as the source filed them. Rule for the calls: active = growth percent below 10; inactive = the rest.

Take `NC1=NN=C2N(N)C(=O)c3cnn(-c4ccccc4)c3N2c2nc(-c3ccccc3)cc(-c3ccccc3)c21`: the growth in assay [1] is 103%; in [2], 93.5%; in assay [3], 102%; in assay [4] it was 104%; in [5], 82.8%; in assay [6] it was 93.2%. In addition, the growth in [7] is 89%; in assay [8], 116%; in [9] it was 101%; in [10], 92.1%; in assay [11], 71.1%; in assay [12], 108%. Besides, the growth in assay [13] is 108%; in [14], 104%; in assay [15] it was 65.5%; in assay [16], 93.7%; in assay [17] it was 107%; in assay [18] it was 103%.

Regarding `CC(C)=CCC[C@](C)(O)[C@H]1CC[C@]2(C)[C@@H]1CC[C@@H]1[C@@]3(C)C/C(=C/c4cccc([N+](=O)[O-])c4)C(=O)C(C)(C)[C@@H]3CC[C@]12C`, the growth in assay [1] is 72.7%; in assay [2] it was 59.9%; in assay [3] it was 77.5%; in [4], 94.1%; in [5], 82.5%; in [6], 109%. Further, the growth is 107% in assay [7]; 89.7% in assay [8]; 93.3% in assay [9]; 101% in assay [10]; 60.2% in [11]; 97.1% in assay [12]. The growth in [13] is 94.2%; in [14] it was 72.6%; in assay [15], 72.8%; in assay [16], 51.5%; in [17], 85.7%; in assay [18], 86%.

Take `COc1cc(-c2cc3ncccc3c3[nH]c(=O)c4cccnc4c23)cc(OC)c1OC`: the growth in [1] was 20%; in assay [2], 6.32% (active); in [3] it was 35.9%; in assay [4], 45.4%; in assay [5], 58.1%; in assay [6], 11.2%. The growth in assay [7] is 50.1%; in [8], 33.6%; in assay [9] it was 10.6%; in assay [10] it was 22.1%; in assay [11], 37.5%; in assay [12], 49.1%. In addition, the growth was -26.2% (active) in assay [13]; 32.9% in [14]; 17.3% in assay [15]; 17.8% in assay [16]; 48.5% in assay [17]; 30.7% in assay [18].

As for `O=C(N/N=C/c1ccccc1SSc1ccccc1/C=N/NC(=O)c1ccccc1)c1ccccc1`, the growth in assay [1] is 18.9%; in assay [2] it was 31.1%; in [3], 24.9%; in assay [4] it was 85.2%; in assay [5], 38.5%; in assay [6] it was 43%. Further, the growth in assay [7] is 30.6%; in [8], 31.1%; in [9] it was 75.4%; in assay [10], 9.77% (active); in assay [11] it was 43.6%; in assay [12], 30.1%. In addition, the growth is 46.1% in [13]; 41.6% in [14]; 10.1% in assay [15]; 24.6% in [16]; 55.6% in assay [17]; 36.4% in assay [18].

With `COc1cc(/C=C/c2cc(/C=C/c3ccc(O)c(OC)c3)n(-c3ccccc3)c(=O)n2)ccc1O`, the growth was 30.7% in [1]; 50.7% in assay [2]; 79.1% in [3]; 113% in assay [4]; 61.3% in assay [5]; 90.7% in [6]. Also, the growth was 87% in assay [7]; 72.3% in assay [8]; 69.6% in assay [9]; 97.7% in assay [10]; 71.4% in assay [11]; 56.9% in assay [12]. The growth in assay [13] was 73.1%; in assay [14], 78.4%; in [15], 40.8%; in [16] it was 55.6%; in assay [17], 104%; in assay [18] it was 63.2%.

For `CCC(=O)c1c(C)[nH]c(C)c1C`, the growth in [1] was 70.7%; in assay [2] it was 113%; in [3] it was 85.1%; in [4], 48.8%; in assay [5], 123%; in assay [6], 93%. Also, the growth is 76.1% in [7]; 115% in [8]; 138% in assay [9]; 85.3% in [10]; 104% in [11]; 94% in [12]. Besides, the growth was 95.1% in [13]; 52.3% in [14]; 61.1% in assay [15]; 47.2% in assay [16]; 114% in [17]; 102% in assay [18].

`Nc1c(C(=O)Nc2cccc3ccccc23)sc2nc3c(cc12)CCCC3`: the growth is 9.22% (active) in assay [1]; 28.3% in assay [2]; 33.8% in [3]; 44.7% in assay [4]; 52.7% in assay [5]; 36.8% in [6]. In addition, the growth is 45.4% in [7]; 2.02% (active) in [8]; 27.8% in [9]; 0.722% (active) in assay [10]; 55.7% in [11]; 64.6% in assay [12]. Besides, the growth in [13] is -63.1% (active); in [14] it was 31%; in assay [15] it was 20.6%; in [16] it was 20.7%; in assay [17] it was 26.7%; in assay [18] it was 26.7%.

Regarding `C=C(C)[C@@H]1CC[C@]2(C=NCCCNCCCCNCCCN)CC[C@]3(C)[C@H](CC[C@@H]4[C@@]5(C)CCCNC(C)(C)[C@@H]5CC[C@]43C)[C@@H]12`, the growth in assay [1] is 21.7%; in [2], 107%; in assay [3], 83.8%; in assay [4] it was 112%; in assay [5], 102%; in [6], 95.8%. Further, the growth in assay [7] is 112%; in assay [8] it was 106%; in [9], 104%; in assay [10], 91.8%; in assay [11] it was 90.8%; in assay [12], 98.2%. In addition, the growth in assay [13] is 94.8%; in [14], 88.4%; in assay [15] it was 89.4%; in assay [16], 77.7%; in assay [17] it was 100%; in assay [18] it was 98.2%.

Turning to `COc1cccc(-c2nn(-c3ccccc3)cc2-c2ccnc(NCCNS(=O)(=O)c3ccc(C(F)(F)F)cc3)c2)c1`, the growth is -16.1% (active) in [1]; -4.8% (active) in assay [2]; 15.7% in assay [3]; 24.9% in assay [4]; 31.2% in [5]; 24.5% in [6]. Further, the growth in assay [7] is 28%; in assay [8], 7.03% (active); in [9], 33.9%; in assay [10], 16.9%; in assay [11] it was 3.99% (active); in [12], -29.3% (active). Moreover, the growth in [13] was 13.2%; in assay [14], 28.4%; in assay [15], 11.1%; in [16], 14.7%; in assay [17], 13.7%; in assay [18], 14.7%.

In the case of `N#Cc1cnc2cc(OC[C@@H](O)CO)c(NC(=O)CC3CSSC3)cc2c1Nc1ccc(OCc2cccc(F)c2)c(Cl)c1`, the growth in assay [1] is 1.96% (active); in assay [2], -29.7% (active); in [3], -48.2% (active); in [4], -72.8% (active); in assay [5], -64.4% (active); in assay [6], -86.2% (active). Also, the growth is -56% (active) in assay [7]; -81.3% (active) in assay [8]; -39.8% (active) in assay [9]; 85.9% in [10]; -60.9% (active) in [11]; -71% (active) in assay [12]. The growth in assay [13] was -85.2% (active); in [14], -74.8% (active); in assay [15], -58.8% (active); in [16], -60.5% (active); in assay [17], -78.2% (active); in assay [18] it was -79.6% (active).

For the molecule `Cc1ccsc1-c1ccc2c(c1)COC2(CCCN(C)C)c1ccc(F)cc1` (stereo not given), the growth was -4.74% (active) in assay [1]; 19% in assay [2]; 71.9% in [3]; 72.1% in [4]; 54.4% in assay [5]; 79.1% in assay [6]. Also, the growth in assay [7] is 26.6%; in [8], 67.2%; in assay [9], 49%; in assay [10], 72.4%; in assay [11], 48.7%; in assay [12] it was 81.9%. Further, the growth in assay [13] was 17.1%; in assay [14] it was 54.3%; in assay [15], 22.7%; in [16] it was 23.3%; in assay [17], -48.4% (active); in assay [18], 42.6%.

Turning to `NS(=O)(=O)c1ccc(CCNC(=O)/C=C/c2ccc(Cl)cc2)cc1`, the growth in [1] was 75.6%; in assay [2], 98.3%; in [3] it was 95.1%; in assay [4], 98.5%; in [5], 87.1%; in assay [6], 105%. Also, the growth in [7] is 91.7%; in assay [8], 105%; in [9], 98.2%; in [10], 103%; in [11] it was 90.7%; in assay [12], 108%. Further, the growth in assay [13] is 95.6%; in assay [14], 102%; in assay [15], 92.5%; in assay [16], 100%; in [17], 116%; in assay [18] it was 98.6%.

For the molecule `COc1cc2c3c(c4c5ccccc5[nH]c4c2c(OC)c1OC)C(=O)N(O)C3=O`, the growth is 14.3% in [1]; 31.6% in assay [2]; 36.8% in assay [3]; 112% in assay [4]; 56.6% in [5]; 48.8% in [6]. In addition, the growth in [7] was 9.03% (active); in assay [8], 49.5%; in assay [9], 67.4%; in assay [10] it was 43.8%; in [11], 19.5%; in assay [12], 46.2%. Moreover, the growth in [13] was 56.1%; in assay [14], 49%; in assay [15], 20.4%; in [16], 16.8%; in assay [17], 55.3%; in [18] it was 53.7%.

On to `Cc1nc([P+](c2ccccc2)(c2ccccc2)c2ccccc2)c(Sc2sc(-c3ccccc3)nc2[P+](c2ccccc2)(c2ccccc2)c2ccccc2)o1`, for which the growth in assay [1] is 18.6%; in assay [2], -7.25% (active); in assay [3] it was 8.83% (active); in assay [4] it was 41.3%; in [5], -1.77% (active); in [6], -12.2% (active). Moreover, the growth in assay [7] was 10.3%; in [8], -1.45% (active); in assay [9], 14%; in [10], 75%; in assay [11], 4.85% (active); in [12], -0.458% (active). Moreover, the growth in [13] is -9.1% (active); in assay [14], 9.8% (active); in assay [15], 8.1% (active); in assay [16], 3.77% (active); in assay [17], 15.2%; in [18], -0.528% (active).

For `Cc1csc(-c2ccc3c(c2)COC3(CCCN(C)C)c2ccc(F)cc2)c1` (stereo not given), the growth was -3.41% (active) in [1]; -31.5% (active) in [2]; 39% in [3]; 72.1% in assay [4]; 45.9% in [5]; -22.4% (active) in [6]. In addition, the growth is 17.2% in assay [7]; 58.7% in assay [8]; 47.7% in assay [9]; 78.6% in [10]; -37.5% (active) in assay [11]; 76.6% in assay [12]. Moreover, the growth in assay [13] is -30.3% (active); in assay [14], 22.7%; in assay [15], 17.1%; in assay [16] it was -26.7% (active); in assay [17] it was -50.7% (active); in assay [18], 14.4%.
